The values that follow come from PubChem BioAssay AID651595 (National Center for Advancing Translational Sciences (NCATS), 2012).

Fewer than 10 of roughly 1,100 compounds were called active. Inconclusive results (about 6%) are left out. Calls follow the shape of the dose curve; as a rule, active = well fitted cell-killing curve with a large enough effect; inconclusive = small, poorly fitted or top-dose-only effect; inactive = flat fitted curve, though single readings scatter. Not all results are given here. Entries that show only a call come without a potency.
Potency is read from the fitted curve at half-maximal effect.

The nature of this assay: qHTS of Nrf2 Activators: Hit Validation in Cytotox Assay.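 Also: compound exposure lasted 24 hours before the ATP readout.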 The settings on record: Cell viability counter-screen for Nrf2 activator hits; series mostly up to 46.1 µM. An excerpt:
Many diseases have some form of oxidative stress injury and ties to inflammation, causing a host of problems for the patient. The antioxidant response element (ARE) plays an important role in alleviating the harmful effects of oxidative stress. The antioxidant response element (ARE) is a transcriptional regulatory element involved in the activation of genes coding for a number of antioxidant proteins and detoxifying enzymes. These enzymes work in concert to protect tissues from oxidative insults and chemical toxicities in human hepatocytes and immune cells. The protective effects of ARE activation are primarily triggered through Nrf2 (NF-E2-related factor) binding to and activating AREs. It is known that Nrf2 controls the production of over 250 antioxidant and detoxification proteins (Hu et al., 2006), thereby protecting tissues by increasing cellular antioxidant content and suppressing inflammatory signaling pathways. The transcription factor Nrf2 is a central link between oxidative chemicals, such as phenolic antioxidants and electrophilic compounds, and the activation of ARE. Nrf2 levels are constitutively low as a consequence of its interaction with Keap1, which targets its degradation (Zipper and Mulcahy, 2002). Electrophiles react with key cysteine residues in Keap1, releasing Nrf2 and allowing its translocation to the nucleus. Once within the nucleus, Nrf2 complexes with coactivators such as p300, and binds to the AREs to induce gene transcription of cytoprotective enzymes, resulting in the prevention of toxicity. Activation of Nrf2 protects tissues by increasing cellular antioxidant content and suppressing inflammatory signaling pathways. Identifying novel and potent Nrf2 activators by using the AREc32 cell line to detect ARE activation by small molecules will lead to the identification and development of probes to study protective pathways in multiple tissues. These specific probes are essential to study the ARE pathway, and eventually to determine whether this pathway does activate genes that could protect against a host of diseases, including cardiovascular diseases, obesity, diabetes, Alzheimer's, and Parkinson's disease.
This project's aim is to identify novel and potent Nrf2 activators by using the AREc32 cell line to detect ARE activation by small molecules, which will lead to the identification and development of probes to study the ARE pathway. Cytotoxic compounds are flagged as active, and inactivity is desired in this assay.
NIH Chemical Genomics Center [NCGC]
NIH Molecular Libraries Probe Centers Network [MLPCN]
Assay Submitter (PI): Curtis Klaassen, University of Kansas Medical Center
Cell viability after compound treatment was measured using a luciferase-coupled ATP quantitation assay (CellTiter-Glo, Promega) in AREc32_fluc cells. The change of intracellular ATP content indicates the number of metabolically competent cells after compound treatment. AREc32_fluc cells were harvested from T225 flask and resuspended in phenol red free OPTI-MEM medium with 5% FBS. Then 5 microL of 200,000 cells/ml resuspended cells was dispensed into each well of white, solid bottom, 1536-well tissue culture-treated plates using a Multidrop Combi dispenser. After overnight culture at 37 degrees C with 5% CO2, a total of 23 nL of compounds at 7 selected concentrations from the cherry pick or positive control (40 uM stock of CDDO-IM and 2 mM of tBHQ) in DMSO was transferred to each well of the assay plate using a pintool (Kalypsys, San Diego, CA), and the plates were further incubated at 37 degrees C with 5% CO2 for 24 hours. After that, 4 microL of CellTilter-GloTM luminescent substrate mix (Promega) was added to each well. The plate was incubated at room temperature for 30 minutes. The plates were measured on a ViewLux plate reader (PerkinElmer) with clear filter.
Consider `NC(=O)c1oc2ccccc2c1NC(=O)c1ccccc1`, for which the Potency entry was “inactive”.

For the compound `O=C(Nc1ccccc1C(=O)NCCc1ccccc1)c1ccco1`, the Potency result was “inactive”.

Consider `O=C(/C=C/Nc1ccc(F)c(Cl)c1)c1ccco1`, for which the Potency result is “inactive”.

Consider `Cc1ccc(-c2nc3cccnc3s2)cc1NC(=O)c1ccco1`, for which the Potency result was “inactive”.

As to `Cn1c(/N=C(\N)c2ccccc2)nc2ccccc21`, the Potency result was “inactive”.

Take `O=C(NC(=S)Nc1ccccc1O)c1ccccc1Cl`: the Potency entry is “inactive”.

As for `O=C1COc2ccc(C(=O)COC(=O)/C=C/c3ccco3)cc2N1`, the Potency entry was “inactive”.

With `Brc1ccc(-c2csc(N/N=C/c3ccco3)n2)cc1`, the Potency result is “inactive”.

Consider `COc1ccc(-c2nnc3c4ccccc4c(C)nn23)cc1`, for which the Potency result is “inactive”.

In the case of `O=c1nc2c(-c3ccccc3F)n[nH]n2c2ccccc12`, the Potency result was “inactive”.

Turning to `Nc1nonc1N/N=C/c1c(O)ccc2ccccc12`, the Potency result is “inactive”.

For `CC(=O)Nc1ccc(N=Nc2ccccc2)cc1[N+](=O)[O-]`, the Potency entry was “inactive”.

For the compound `Clc1ccccc1C=NNc1ccccn1`, the Potency result was “inactive”.

On to `Cc1cccc(NC(=O)Nc2ccccc2[N+](=O)[O-])n1`, for which the Potency result is “inactive”.

For `CC(=NNc1ccc2ccccc2n1)c1ccccc1O`, the Potency entry is “inactive”.

For `O=c1[nH]c(/C=C/c2ccccc2[N+](=O)[O-])nc2ccccc12`, the Potency result is “inactive”.

As to `O=[N+]([O-])c1ccc(Cl)cc1N/N=C/c1ccncc1`, the Potency result is “inactive”.

Consider `COc1ccc(Cl)cc1NC(=O)C1COc2ccccc2O1` (centres undefined), for which the Potency entry is “inactive”.

On to `Cc1ccccc1NC(=O)/C(C#N)=C/c1ccsc1`, for which the Potency entry is “inactive”.

As to `Cn1c(SCC(=O)N/N=C/C=C\c2ccco2)nc2ccccc21`, the Potency result is “inactive”.

On to `O=C(Nc1cccc([N+](=O)[O-])c1)c1[nH]ncc1Cl`, for which the Potency result is “inactive”.

For the compound `O=C1Nc2ccccc2SC1=Cc1ccccc1`, the Potency result was “inactive”.

Consider `O=C(Nc1nc(=O)c2ccccc2s1)c1ccccc1`, for which the Potency entry was “inactive”.

On to `O=C1C(Cl)=C(Nc2ccccc2)C(=O)c2ccccc21`, for which the Potency was 16.4 µM (active).

As for `O=C(Nc1cc2nn(-c3ccccc3)nc2cc1Cl)c1ccco1`, the Potency result was “inactive”.

Regarding `COc1ccc2oc3cc(Cl)ccc3c(=O)c2c1`, the Potency entry was “inactive”.

Take `O=c1oc2ccccc2nc1/C=C(\O)c1ccc(Br)cc1`: the Potency entry is “inactive”.

As for `COc1ccc(C(C#N)=C2C=CC(=NO)C=C2)cc1`, the Potency result is “inactive”.

Consider `Cc1nn2c(-c3ccccc3)nnc2c2ccccc12`, for which the Potency entry is “inactive”.

For the compound `C=C(NC(=O)C(=C)NC(=O)c1csc(C2=NC3c4csc(n4)C4NC(=O)c5csc(n5)C(C(C)(O)C(C)O)NC(=O)C5CSC(=N5)/C(=C/C)NC(=O)C(C(C)O)NC(=O)c5csc(n5)C3(CC2)NC(=O)C(C)NC(=O)C(=C)NC(=O)C(=C)NC(=O)C(C(C)C)NC2C=Cc3c(C(C)O)cc(nc3C2O)C(=O)OC4C)n1)C(N)=O` (centres undefined), the Potency result is “inactive”.

In the case of `Oc1ccc2ccccc2c1N=Nc1ccccn1`, the Potency was 5.17 µM (active).

Regarding `c1ccc(-c2cnc(-c3ccccc3)nn2)cc1`, the Potency result was “inactive”.

Take `COc1ccccc1NC(=O)/C=C\c1ccco1`: the Potency entry was “inactive”.

Consider `N/C(=N\OC(=O)c1cc(Cl)ccc1Cl)c1cccnc1`, for which the Potency entry was “inactive”.

For `O=C(NC(=S)Nc1cnc2ccccc2c1)c1ccccc1`, the Potency result is “inactive”.

As for `O=C(CSc1ccc(-c2ccco2)nn1)N1CCCCCC1`, the Potency result is “inactive”.

With `CCN(C(=O)Cn1nnc2sc(-c3ccccc3)cc2c1=O)c1cccc(C)c1`, the Potency result is “inactive”.

For `CC(=O)c1sc2nc(-c3cccs3)cc(C(F)(F)F)c2c1N`, the Potency result is “inactive”.

For the compound `Cc1ccc(O)c(NC(=O)c2cccc(NC(=O)c3ccco3)c2)c1`, the Potency entry was “inactive”.

Turning to `O=[N+]([O-])c1ccc(/C=N/Nc2ccc3ccccc3c2)o1`, the Potency result is “inactive”.

`CCOC(=O)c1c(NC(=O)/C=C/c2ccc(C)o2)sc(C)c1C`: the Potency entry was “inactive”.

Consider `CCOC(=O)c1ccccc1N/C=C/C(=O)c1ccccc1`, for which the Potency entry is “inactive”.

For the compound `O=C(NCC1CCCO1)c1ccc([N+](=O)[O-])o1` (centres undefined), the Potency result was “inactive”.

As for `COc1ccc(Cl)cc1C(=O)O/N=C(\N)c1ccccn1`, the Potency entry is “inactive”.

`O=c1oc2ccc(Cl)cc2nc1/C=C(\O)c1cccs1`: the Potency result was “inactive”.

For `O=C(Nc1nccc(-c2cccs2)n1)c1cccs1`, the Potency entry is “inactive”.

Regarding `Cc1ccc(-c2cc(C(F)(F)F)c(C#N)c(SCCC#N)n2)o1`, the Potency result was “inactive”.

With `C/C(=N/NC(=O)CNC(=O)/C=C/c1ccco1)c1ccc(Cl)cc1`, the Potency result was “inactive”.

`c1ccc(C2=Nn3c(nnc3-c3ccco3)SC2)cc1`: the Potency result was “inactive”.

As to `CCc1c(C)sc(NC(=O)c2ccco2)c1C#N`, the Potency entry is “inactive”.

Consider `CC(=O)c1ccccc1NC(=O)COC(=O)/C=C/c1ccc(C)o1`, for which the Potency result is “inactive”.

As to `Cc1nn2c(-c3ccco3)nnc2c2ccccc12`, the Potency entry was “inactive”.

Turning to `CC(C)C(=O)Nc1nnc(-c2ccco2)s1`, the Potency result is “inactive”.

As for `Clc1nc2sccn2c1/C=N/n1cnc2ccccc21`, the Potency result is “inactive”.

For the compound `CC(C)c1ccc(NC(=O)c2sccc2-n2cccc2)cc1`, the Potency entry was “inactive”.

Take `O=[N+]([O-])c1ccc(NN=Cc2ccco2)nc1`: the Potency entry was “inactive”.

For `O=C(Nc1ccccc1)N1CCn2c1nc1ccccc12`, the Potency result is “inactive”.

Consider `NC(=S)NN=C1CSSC1`, for which the Potency result is “inactive”.

On to `COC(=O)c1ccc2nc(-c3ccc(F)cc3)c(CC3CCCCC3)n2c1`, for which the Potency result is “inactive”.
